Assay results as given in PubChem BioAssay (Tox21).
Inconclusive results are not listed. Values without a mark were called inactive. Activity calls are given as the source filed them. Calls come from the whole dose curve; as a rule, active = well fitted cell-killing curve with a large enough effect in the repeat runs; inconclusive = weak or mixed curves, or effect the other way; inactive = flat fitted curve, though single readings scatter.

Assay: qHTS assay to identify small molecule that activate the aryl hydrocarbon receptor (AhR) signaling pathway - cell viability counter screen (AID 743086); note: nearly all actives have a fitted effect of over 45% in size;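 for viability change, negative = cytotoxic: HepG2 liver cells carrying the AhR DRE luciferase reporter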
Settings: HepG2-AhR-luc viability, CellTiter-Fluor, 24 h; series mostly up to 70.3 µM; viability change, negative = cytotoxic: at the top concentration
Description: U.S. Tox21 Program National Center for Advancing Translational Sciences [NCATS] NIH Chemical Genomics Center [NCGC] U.S. Environmental Protection Agency [EPA] National Institutes of Environmental Health Sciences [NIEHS] National Toxicology Program [NTP] U.S. Food and Drug Administration [FDA] Tox21 Assay overview: The Aryl hydrocarbon Receptor (AhR), a member of the family of basic helix-loop-helix transcription factors, is crucial to adaptive responses to environmental changes. AhR mediates cellular responses to environmental pollutants such as aromatic hydrocarbons through induction of phase I and II enzymes but also interacts with other nuclear receptor signaling pathways A cell based HepG2-AhR-luc assay (HG2L7.5c1 cell line, developed by Dr. Michael S. Denison, University of California at Davis) was used to assess the activation of AhR. HepG2 (human hepatocellular carcinoma) cells were stably transfected with an Ah receptor-responsive firefly luciferase reporter gene plasmid containing 20 dioxin responsive elements and luciferase reporter gene. Increased luciferase activity can be used to identify the compounds that induce AhR activation. The cytotoxicity of the compounds screened against the HepG2-AhR-luc cell line was tested in parallel by measuring the cell viability using CellTiter-Fluor assay in the same wells.
Tox21 Assay Protocol Summary: 4000 cells in 5 uL/well were dispensed into white wall/solid bottom 1536-well plates using a Multidrop Combi (Thermo Fisher Scientific Inc., Waltham, MA) dispenser. After the assay plates were incubated at 37C for 5 h, 23 nL of compound or DMSO vehicle was transferred to the assay plates by a pintool station (Kalypsys, San Diego, CA). The plates were incubated at 37C for 24 hr. For cell viability measurement, 1 ul/well of CellTiter-Fluor reagent (Promega, Madison, WI) was added into the assay plates using a Flying Reagent Dispenser (FRD) (Aurora Discovery, CA),and then the assay plates were incubated at 37C for 30 min. The fluorescence intensity in the plates was measured using a ViewLux plate reader (PerkinElmer, Shelton, CT), followed by the addition of 4 uL of ONE-Glo Luciferase Assay reagent (Promega) using an FRD (Aurora Discovery). After the assay plates were incubated at room temperature for 30 min, luminescence intensity was measured using a ViewLux plate reader (Perkin Elmer).
% is set by controls: 0 for no effect and ±100 for the full control effect; potency is the fitted concentration of half-maximal effect.

First: Cc1cc(C)cc(N)c1
Second: CCc1ccccc1
The “viability change, negative = cytotoxic” value of the first is higher: 1.64% [at 95 µM] for the first, -1.21% [at 95 µM] for the second.

For `CCCCC(CC)COP(=O)(O)O` (stereo not given), the “viability change, negative = cytotoxic” value was 0.255% [at 95 µM].

First: CC1=C(CC=O)C(C)(C)CCC1
Second: C=C1CCC2CC1C2(C)C (stereo not given)
The “viability change, negative = cytotoxic” value of the first is lower: 4.29% for the first, 10.2% for the second.

Compared with `CC(=O)[C@H]1[C@H](C#N)C[C@H]2[C@@H]3CC=C4C[C@@H](O)CC[C@]4(C)[C@H]3CC[C@@]21C`, `C=CC(=O)OCC1CC2CC1C1CCC(COC(=O)C=C)C21` (stereo not given) is higher in “viability change, negative = cytotoxic” value: 0.247% for the first, 4.47% for the second.

Going from `CC=C(Cl)Cl` to `CC1CC(C)C(=O)C1=O` (stereo not given), the “viability change, negative = cytotoxic” value rises from -6.09% to -3.23%.

First: O=C1CCCCCCCCCCOCCCCO1
Second: C1COC1
The “viability change, negative = cytotoxic” value of the first is higher: 0.714% for the first, -0.607% for the second.

Compared with `O=C(Nc1cccc2c(=O)cc(-c3nn[nH]n3)oc12)c1ccc(OCCCCc2ccccc2)cc1`, `O=C(O)c1ccc(OCCCOc2ccc(C(=O)O)cc2)cc1` is lower in “viability change, negative = cytotoxic” value: 11% for the first, -2.85% for the second.

Going from `O=C(O)CCCCCCCCCCCBr` to `CCCCCCNC(=O)n1cc(F)c(=O)[nH]c1=O`, the “viability change, negative = cytotoxic” value falls from 2.75% to -7.57%.

Compared with `CCC(C)COC(=O)CC(C)C` (stereo not given), `CC(=O)OCC[N+](C)(C)C` is lower in “viability change, negative = cytotoxic” value: 5.97% for the first, -2.31% for the second.

Going from `Oc1ccc(Cl)c2cccnc12` to `Cc1ccccc1N=C(N)Nc1ccccc1C`, the “viability change, negative = cytotoxic” value falls from 8.1% to -19.3%.

Going from `Cc1cc(=O)c2c(O)c3c(O)cc(=O)c4c3c3c(cc(O)c1c23)C(C)(C)C=4O` to `C[C@H]1c2cccc(O)c2C(O)=C2C(=O)[C@]3(O)C(O)=C(C(N)=O)C(=O)[C@@H](N(C)C)[C@@H]3[C@@H](O)[C@@H]21`, the “viability change, negative = cytotoxic” value rises from 15.4% to 17%.

Going from `C=C(C)C(=O)OCCOCCOC(=O)C(=C)C` to `CCOC(=O)C1=C(C)NC(C)=C(C(=O)OC)C1c1cccc(Cl)c1Cl` (stereo not given), the “viability change, negative = cytotoxic” value falls from 10.6% to -11.1%.

First: Nc1cccc2c1CN(C1CCC(=O)NC1=O)C2=O (stereo not given)
Second: CC(=O)c1ccc([N+](=O)[O-])cc1
The “viability change, negative = cytotoxic” value of the first is higher: 13.3% for the first, -5.72% for the second.

First: CC(=O)OCCN(CCOC(C)=O)c1ccc(N=Nc2ccc([N+](=O)[O-])cc2C#N)cc1
Second: O=C(/C=C/c1ccc(O)c(O)c1)O[C@@H]1C[C@@](OC(=O)/C=C/c2ccc(O)c(O)c2)(C(=O)O)C[C@@H](O)[C@@H]1O
The “viability change, negative = cytotoxic” value of the first is higher: -0.915% for the first, -15.9% for the second.

Compared with `CC(C)C(O)(c1ccc(OC(F)(F)F)cc1)c1cncnc1` (stereo not given), `O=C=Nc1cccc(C(F)(F)F)c1` is higher in “viability change, negative = cytotoxic” value: 3.55% for the first, 4.97% for the second.

First: Cc1c(C)c2c(c(C)c1OC(=O)CCC(=O)OCCO)CC[C@@](C)(CCC[C@H](C)CCC[C@H](C)CCCC(C)C)O2
Second: O=C(O)C[C@H](NC(=O)OCc1ccccc1)C(=O)O
The “viability change, negative = cytotoxic” value of the first is lower: -20.6% for the first, -6.96% for the second.

Compared with `C=CC(=O)[O-].C=CC(=O)[O-].[Zn+2]`, `CN(C)CCC=C1c2ccccc2C=Cc2ccccc21` is lower in “viability change, negative = cytotoxic” value: 3.02% for the first, -22.1% for the second.

Compared with `Cc1ccccc1S`, `CC(C)(c1ccccc1)c1ccccc1` is higher in “viability change, negative = cytotoxic” value: 7.43% for the first, 13.8% for the second.

With `CC1=Nc2ccc3ccccc3c2C1(C)C` the Potency was 54.5 µM (active).
For `O=C(O)CCC(=O)C(=O)O`, the Potency was “inactive”.
In the case of `CC(=O)Nc1cc(S(=O)(=O)O)cc2cc(S(=O)(=O)O)c(N=Nc3ccccc3)c(O)c12`, the Potency is reported as 19.3 µM (active).
With `CC1=C(Br)C(=O)C(Br)=C/C1=C(/c1ccccc1S(=O)(=O)O)c1cc(Br)c(O)c(Br)c1C` the Potency was 18.6 µM (active).

In the case of `OC(CCN1CCCC1)(c1ccccc1)C1CCCCC1` (stereo not given), the “viability change, negative = cytotoxic” value is reported as 1.16% [at 32.5 µM].
